# According to PubChem BioAssay (NCI):
# Compounds without any hit were thinned out: in the full panel of roughly 83,000, 20% have a hit.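 A percent growth of 40 corresponds to 60% growth inhibition; 0 means no net growth; -100 means all cells died. Active threshold: below 10.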 Unmarked numbers belong to inactive results. The source made the active and inactive calls.
# Experiments:
# Test in all cases: NCI-60 one-dose screen, 48 h (100 = growth as untreated, 0 = no growth, -100 = all killed)
# Conditions in all cases: 10 µM unless noted
# NCI-H23 lung = system: NCI-H23 lung
# NCI-H226 lung = system: NCI-H226 lung
# NCI-H322M lung = system: NCI-H322M lung
# HOP-62 NSCLC = system: HOP-62 NSCLC
# NCI-H460 lung = system: NCI-H460 lung
# HOP-92 NSCLC = system: HOP-92 NSCLC
# NCI-H522 lung = system: NCI-H522 lung
# A549/ATCC NSCLC = system: A549/ATCC NSCLC
# 786-0 renal = system: 786-0 renal
# COLO 205 colon = system: COLO 205 colon
Structure (SMILES),growth (NCI-H23 lung),growth (NCI-H226 lung),growth (NCI-H322M lung),growth (HOP-62 NSCLC),growth (NCI-H460 lung),growth (HOP-92 NSCLC),growth (NCI-H522 lung),growth (A549/ATCC NSCLC),growth (786-0 renal),growth (COLO 205 colon)
Fc1ccc(Nc2ncnc3ccc(-c4cn[nH]c4)cc23)cc1Cl,80.3%,57.1%,15.9%,66.2%,55.5%,54.6%,10.3%,49.5%,61.5%,60.7%
O=c1c2ccccc2sc2c(N3CCCC3)nc3ccccc3c12,88.7%,81.3%,110%,97.7%,96.7%,70.8%,100%,103%,102%,116%
O=C(NCCNc1nccc(-c2c(-c3cccc(O)c3)nc3sccn23)n1)c1ccc(N2CCOCC2)c(C(F)(F)F)c1,85.4%,69.5%,102%,96.7%,66.9%,38.9%,74.4%,64.1%,60.1%,43.4%
O=C1C(Cl)=C(Nc2ccccc2)C(=O)C(Cl)=C1Nc1ccccc1,106%,103%,120%,113%,112%,101%,112%,109%,109%,109%
CC(=O)O[C@@H]1[C@@H](OC(C)=O)[C@H](OC(C)=O)CO[C@H]1Nc1cccc2ccccc12,94.8%,97.2%,94.4%,94.1%,98%,104%,68.3%,102%,107%,99.7%
OCc1cn(-c2ccc(Cl)cc2)nc1-c1ccc(O)cc1,96.7%,96.9%,85.8%,81.9%,106%,136%,71.2%,90.1%,93.4%,115%
CNCCCOc1c(Br)cc(CCNC(=O)/C(Cc2cc(Br)c(OC)c(Br)c2)=N/O)cc1Br,-20.9% (active),75.1%,21%,-7.84% (active),-44.7% (active),-6.24% (active),-64% (active),-16.7% (active),-80.8% (active),-72% (active)
O=C(NC(=S)Nc1ccc(Cl)cc1)c1ccccc1,98.4%,108%,107%,96.6%,105%,85.8%,53%,85.1%,90.9%,132%
CCOC(=O)n1cnc2c(Cl)ncnc21,245%,113%,109%,136%,108%,95.1%,108%,103%,159%,98.9%
COC(=O)c1oc2c(C(=O)/C=C/c3ccc(OC)cc3)c(OCCN3CCOCC3)ccc2c1C,18.7%,-5.76% (active),0.995% (active),-6.52% (active),-20.9% (active),-44.8% (active),-20% (active),2.83% (active),-6.7% (active),-20.9% (active)
COc1cc(Br)c(-c2nc(-c3ccccc3)c(-c3ccccc3)n2Cc2ccccc2)cc1OC,46.8%,70.4%,75.1%,91.8%,48.9%,45.7%,39.6%,37%,67.9%,30.2%
O=C(CSc1nnc(-c2cc3c([nH]c4ccccc43)c(-c3cccc(O)c3)n2)n1-c1ccccc1)c1ccccc1,80.2%,93.4%,89.7%,59.3%,65.3%,67.6%,23%,69.9%,18.8%,105%
O=[N+]([O-])c1ccc(NS(=O)(=O)c2cc(Cl)ccc2Cl)c2ccccc12,32.5%,65.7%,68.4%,65.7%,46.6%,8.11% (active),10.1%,89.5%,62.9%,73.6%
Nc1nc(Cl)cc(NCCCCNc2cc(Cl)nc(N)n2)n1,102%,109%,87.1%,107%,121%,74.3%,83.8%,108%,108%,105%
CCCCN(CCCC)c1ccc(C(=N)c2ccc(N(C)C)cc2)cc1,-46.1% (active),-46.4% (active),-32% (active),-84% (active),-88.5% (active),-32.7% (active),-66.1% (active),3.26% (active),-84.4% (active),-93.8% (active)
COc1cc(-c2nc(SCC(=O)Nc3ccc(C(C)=O)cc3)[nH]c(=O)c2C#N)cc(OC)c1OC,38.4%,58.5%,45.3%,20.7%,5.79% (active),10.3%,-14.5% (active),19.8%,35.5%,-16.2% (active)
CCCCCCCCN(CCCCCCCC)CC(O)c1cc(-c2ccccc2)nc2ccc(OC)cc12 (stereo not given),67.1%,88.1%,106%,95.4%,98.9%,70.1%,77.5%,78.6%,82.6%,85.7%
O=C1c2ccccc2OC=C(c2ccccc2)N1CCCCNc1ccc(F)cc1,90.1%,87.5%,90.3%,85.1%,97.9%,21.8%,69.5%,68.9%,68.2%,67.6%
OC(COc1ccccc1Cl)CN1CCN(c2ccc(Cl)cc2)CC1 (stereo not given),107%,94.5%,101%,108%,104%,85.8%,92.6%,112%,106%,116%
c1ccc(-c2nc3sc(C(c4ccccc4)c4ccccc4)nn3c2-c2ccccc2)cc1,92.2%,99.6%,93.6%,89.9%,95.6%,77.9%,95.3%,85.3%,94.9%,86.8%
O=C(Nc1ccc(-n2cc(-c3ccncc3)c(-c3ccc(O)c(Cl)c3)n2)cc1)c1ccc(Cl)c(Cl)c1,43.7%,74.6%,71.5%,27.5%,22.3%,14.9%,26.3%,33.1%,-41.6% (active),64.9%
COc1ccc(-c2nnc(SCC(=O)Nc3ccc(C(=O)/C=C/c4ccc(OC)c(OC)c4)cc3)o2)cc1,91.9%,86.2%,94.6%,73.6%,95.1%,81.3%,68.4%,77.7%,106%,102%
Nc1ncnc2c1c(-c1ccc(Oc3ccccc3)cc1)nn2C[C@H]1SSC[C@@H]1O,53.2%,22.9%,46.9%,49.7%,22%,-2.99% (active),-3.56% (active),31%,66.2%,6.71% (active)
CC(Cc1cccc(C(F)(F)F)c1)NCCOC(=O)c1ccccc1 (stereo not given),101%,98.3%,100%,102%,114%,114%,100%,105%,97.9%,106%
CC1(C)Cc2c(Br)c(Br)c(Br)c(OCC(O)CN3CCN(c4ccccn4)CC3)c2O1 (stereo not given),80.9%,91.7%,57.6%,102%,88%,-5.32% (active),60.9%,80.4%,31.3%,114%
CC(C)(CCN=C(N)Nc1ccccn1)c1ccc(C(F)(F)F)cc1,11.8%,42.4%,45.5%,50.4%,18.3%,-2.94% (active),4.82% (active),31.2%,29.2%,-72.8% (active)
N#CC(C#N)=C(C#N)c1c[nH]c2ccccc12,87.4%,78.4%,110%,81.2%,92.8%,41.2%,57.4%,80.4%,82.4%,73.8%
